GDH-TPI inh: GDH-TPI coupled enzyme inhibition counter-screen; GDH-TPI coupled enzyme counterscreen, NADH absorbance; inhibition, % at 4.8 µM; actives 1.2% (n = 360,000); AID 588335; in the data active = inhibition above about 30%
BoNT F protease: blocks Botulinum neurotoxin F light chain protease; Multiplex microsphere protease cleavage assay, flow cytometry; inhibition, % at 10 µM; actives 0.22% (n = 360,000); AID 588497; in the data active = inhibition above about 35%, passing the limit was not always enough; inconclusive = no clear call, values can overlap the other calls
Anthrax LF prot: blocks Bacillus anthracis lethal factor protease; actives 0.12% (n = 360,000); multiplex microsphere protease cleavage assay, LF; P15917; inhibition, % at 10 µM
FBA Mtb inh: inhibits M. tuberculosis FBA enzyme; P9WQA3; purified M. tuberculosis FBA, fluorescence read-out; inhibition, % at 1 µM; actives 2.3% (n = 360,000); AID 588726; in the data active = inhibition above about 27%
Target sequence (P9WQA3 whole entry, looked up): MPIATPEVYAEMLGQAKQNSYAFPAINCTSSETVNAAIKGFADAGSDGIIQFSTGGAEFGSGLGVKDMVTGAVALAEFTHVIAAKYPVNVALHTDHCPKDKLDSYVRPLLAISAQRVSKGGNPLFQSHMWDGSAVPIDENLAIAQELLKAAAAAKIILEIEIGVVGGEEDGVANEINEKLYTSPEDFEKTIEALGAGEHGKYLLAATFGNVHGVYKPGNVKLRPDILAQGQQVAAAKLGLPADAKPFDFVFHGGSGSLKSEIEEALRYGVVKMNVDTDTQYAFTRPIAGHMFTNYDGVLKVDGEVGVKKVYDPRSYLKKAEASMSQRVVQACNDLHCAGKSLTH
Autofluor counter: counter-screen for toxin protease inhibitors: compound fluorescence. compound autofluorescence counterscreen, microsphere flow cytometry; hits give high values. fluorescence intensity (test concentration not listed). actives 3.1% (n = 360,000). AID 624483; in the data active = fluorescence intensity above about 16000; inconclusive = no clear call, values can overlap the other calls
BoNT A protease: inhibitors of Botulinum neurotoxin A light chain protease. multiplex microsphere protease substrate cleavage, flow cytometry. inhibition, % at 10 µM. actives 0.17% (n = 360,000)
Large screens that a line does not name were inactive. Most compounds without a hit are left out; they make up all but 6.7% or so of the library. Rule as the data show it, unless noted: active = inhibition above about 30%; inconclusive = no clear call, values can overlap the other calls; inactive = below that.

COc1ccccc1NC(=O)c1c(NC(=O)CCC(=O)O)sc2c1CCCCC2	GDH-TPI inh 31.2
CN(C)CCNc1nc2c(c(=O)[nH]c(=O)n2C)n1CCOc1ccccc1	none
COCCCn1c(=N)c(C(=O)NC2CCCCC2)cc2c(=O)n3ccccc3nc21	FBA Mtb inh active
O=C(c1ccccc1)c1ccc(OCC(O)CNCc2ccc(F)cc2)cc1 (stereo not drawn)	none
O=C(NCc1ccc2c(c1)OCO2)c1cccc(S(=O)(=O)N2CCCCC2)c1	Autofluor counter 17025, BoNT A protease inconclusive
COC(=O)c1ccc2c(C)c(C(C)(C)O)[nH]c2c1	FBA Mtb inh active
COc1cccc(C#Cc2ccc3c(c2)O[C@H](CN(C)S(=O)(=O)c2ccccc2F)[C@H](C)CN([C@H](C)CO)S3(=O)=O)c1	none
CCC(=O)Nc1ccc2oc(-c3cccc(C)c3)nc2c1	FBA Mtb inh 139
CN=C1SC(CC(=O)Nc2cccc(C(F)(F)F)c2)C(=O)N1C (stereo not drawn)	Autofluor counter 16700
COc1cc(C(=O)NCC(=O)OCC(=O)Nc2ncc(Cl)cc2Cl)cc(OC)c1OC	none
COc1cccc(C2(O)CCN(Cc3ccncc3)CC2)c1	none
O=C(NCc1ccco1)c1c(F)c(F)c(F)c(C(=O)NCc2ccco2)c1F	none
CCn1cc(/C=C(\NC(=O)c2ccccc2)C(=O)NCCCn2ccnc2)c2ccccc21	GDH-TPI inh 45
CC(C)CCOc1ccc(C(=O)NCCC(=O)N2CCOCC2)cc1	Autofluor counter 21240
COc1ccc(CCNC(=O)C2CC(=O)N(c3ccc(F)cc3)C2)cc1OC (stereo not drawn)	none
O=C(Cc1ccccc1F)N1CCN(S(=O)(=O)c2ccc(Cl)cc2)CC1	none
COc1ccc(NC(=O)C2CCN(c3cc(-c4ccccc4)nc4ncnn34)CC2)cc1OC	Autofluor counter 20978, BoNT A protease inconclusive
Cc1ccc2nc(-c3cccc(NC(=O)c4ccc5c(c4)OCCO5)c3)oc2c1	Autofluor counter 21708, BoNT A protease inconclusive
COc1ccccc1/C=C/C(=O)NCC(=O)N/N=C(/C)c1ccc(Cl)cc1	none
CP(=O)(Nc1ccc(Cl)cc1)c1nc2c(s1)CCCC2 (stereo not drawn)	none
Nc1c(C(=O)NCc2ccccc2)sc2nc(N3CCOCC3)c3c(c12)CCCC3	none
COC(=O)C1=C(C)NC(=O)C1(NS(=O)(=O)c1ccc(NC(C)=O)cc1)C(F)(F)F (stereo not drawn)	Autofluor counter 19985
CCN(CCn1cccn1)C(=O)CC1C(=O)NCCN1CC1CCCCC1 (stereo not drawn)	none
Oc1[nH]c2ccccc2c1C=NCC1CCCO1 (stereo not drawn)	GDH-TPI inh 35
Cc1ccc(S(=O)(=O)N2CCN(C(=O)c3n[nH]c(=O)c4ccccc34)CC2)cc1	none
Cc1ccc2[nH]c(=O)c(CN(CCO)C(=O)N(C)C)cc2c1	Autofluor counter 17576
O=C(Nc1cccc(Cl)c1)C1=Cc2cc(Cl)ccc2OC1	none
NC(=O)c1cccn1Cc1ccccc1Cl	Autofluor counter 22851
COc1ccc(Cl)cc1N/C(N)=N/c1nc(CSc2ccc(C)cc2)cc(=O)[nH]1	Autofluor counter 23248
O=C1CC(C(=O)Nc2ccc(Cl)cc2)S/C(=N\N=C\c2ccco2)N1 (stereo not drawn)	GDH-TPI inh 56
C=CCn1c(SCC(=O)NC2CC2)nnc1-c1cccs1	none
CC(C)(C)c1ccc(S(=O)(=O)N2CC(=O)Nc3ccccc32)cc1	Autofluor counter 23729
O=c1c2ccccc2c2ccccc2c(=O)n1-c1ccccc1	none
CN(C)c1ccc(/C=N/NC(=O)c2ccc(Cl)cc2)cc1	GDH-TPI inh 31
Nc1cc2nc3ccccc3nc2cc1N	none
COc1cccc(C(=O)C2CCCN(Cc3ccc4nsnc4c3)C2)c1 (stereo not drawn)	none
COc1ccc(CCNC(=O)Nc2ccc3c(c2)c(=O)n(C)n3CC=C(C)C)cc1OC	FBA Mtb inh 147.7
S=c1[nH]ncn1-c1ccccn1	none
COC(=O)NC1(C(F)(F)F)C(=O)NC(C)=C1C(=O)OC (stereo not drawn)	none
CN1/C(=C\C=C(C#N)C#N)C(C)(C)c2ccccc21	none
CCC(CO)NCc1ccc2c(c1)n(C)c(=O)n2C (stereo not drawn)	Autofluor counter 16488

Screens (PubChem BioAssay)
